# In PubChem BioAssay:
# Experiment: resazurin metabolic signal in HepG2 cells – cell-based, resazurin fluorescence, 24 h, PK04 Diversity Set, profiling panel (AID 1172); further: test concentration not given here
# Settings: HepG2 viability, higher = more signal
row,Structure (SMILES),z-score
1,C=CCN1C(=O)[C@@]2(Cc3ccccc31)N=C(c1ccc(OCCCO)cc1)O[C@H]2c1ccccc1,-0.0935
2,CC(C)C(O)C1C=CC2C(=O)N(c3ccccc3)C(=O)C2N1Nc1ccc([N+](=O)[O-])cc1 (stereo unspecified),-0.283
3,COC(=O)[C@H](Cc1ccccc1)N[C@@H](/C=C/C1CC1)[C@H](O)Cc1ccccc1,0.717
4,O=C1O[C@H](c2ccccc2)[C@H](c2ccccc2)N2[C@H]1[C@@H](C(=O)N1CCCCCCC1)[C@]1(C(=O)Nc3ccc(C#CC4=CCCCC4)cc31)[C@H]2c1ccc(OCCO)cc1,-0.881
5,CCOC(=O)C[C@H]1[C@H](OC(=O)c2ccc(C(=O)c3ccccc3)cc2)[C@@H](NC(=O)c2ccccc2)c2cc(OCCCO)ccc2N1C(=O)Cc1ccc(OC)cc1,0.844
6,COc1ccc([Si](C)(C)[C@H]2[C@H](CCO)O[C@@]3(C(=O)N(Cc4ccc(N(C=O)c5ccccc5)cc4)c4ccccc43)[C@@H]2C)cc1,-1.57
7,CC(C)c1ccc(NN2C(C(O)c3ccc(B(O)O)cc3)C=CC3C(=O)N(c4ccccc4)C(=O)C32)cc1 (stereo unspecified),-1.18
8,COc1ccc(CCNC(=O)[C@@]2(Sc3ccc(C)cc3)CC(=O)N(C3Cc4ccccc4C3)[C@@H]2c2ccc(CO)cc2I)cc1,0.0641
9,COCCOC(=O)N1C(=O)[C@@]2(c3ccccc31)[C@H](c1ccc(O)cc1)N1[C@H](c3ccccc3)[C@H](c3ccccc3)OC(=O)[C@H]1[C@@H]2C(=O)Nc1nc2ccccc2s1,-0.175
10,C=C(C(=O)CC[C@@H](OC(=O)c1cccnc1)c1ccccc1OCCO)C(C)C,-0.0206
11,NCCCCCNC(=O)[C@@H]1C[C@@H]2C(=O)N[C@@H](Cc3ccccc3)C(=O)N2[C@@H]1c1ccc(O)cc1,-1.74
12,CCCCCCc1nc(-c2ccc(OC)nc2)cc2c1[Si](C(C)C)(C(C)C)O[C@H]2c1ccccc1,0.153
13,C[N+](C)(C)CCCCNC(=O)[C@@H]1C[C@@H]2C(=O)N[C@@H](Cc3ccccc3)C(=O)N2[C@@H]1c1cccc(OCCO)c1,-0.278
14,COc1cc2c(cc1O)C(c1cccs1)N(C)CC2 (stereo unspecified),-0.493
15,C[C@@]1([C@@H](NC(=O)c2ccc(-c3ccccc3)cc2)c2ccc(Cl)cc2)C[C@H]1C1CCCCC1,-0.953
16,Cc1ccc(S[C@]2(C(=O)O)CC(=O)N(C(C)C)[C@@H]2c2ccc(CO)cc2I)cc1,0.975

row,Structure (SMILES),z-score
1,CN1C(=O)C2C=CC(C(O)C3CC=CCC3)N(N(c3ccccc3)c3ccccc3)C2C1=O (stereo unspecified),0.129
2,O=C1NC(=O)C2C1C=CC(C(O)c1cccs1)N2Nc1ccc(Cl)cc1Cl (stereo unspecified),-1.14
3,C=CCC(OC(C)=O)[C@@H]1[C@@H](N(Cc2ccc(-c3ccccc3)cc2)C(=O)Cc2ccc(OC)cc2)c2cc(OCCCO)ccc2N1C(=O)Cc1ccc2ccccc2c1 (stereo partly specified),-0.978
4,CC(C)C[C@@H]1NC(=O)[C@@H]2C[C@H](C(=O)NCc3ccc(F)cc3)[C@H](c3cccc(OCCO)c3)N2C1=O,0.137
5,C=CCC(OC(C)=O)[C@@H]1[C@@H](N(Cc2ccc(-c3ccccc3)cc2)C(=O)c2cccc3ccccc23)c2cc(OCCCO)ccc2N1C(=O)c1ccc(-c2ccccc2)cc1 (stereo partly specified),-0.398
6,CCCC[C@H]1OB(O)C[C@H]2C1=C(COC)Cn1c(=O)n(-c3ccccc3)c(=O)n12,-0.248
7,O=C1NC(=O)C2C1C=CC(C(O)c1cc(C(F)(F)F)cc(C(F)(F)F)c1)N2Nc1ccccn1 (stereo unspecified),-0.85
8,CC1CC/C=C\[C@H]2OC34C=CCN(Cc5ccccc5)C(=O)[C@H]3N(CCCO)C(=O)[C@@H]4C2C(=O)O1 (stereo partly specified),-0.385
9,C=C(CC1([C@@H](NP(=O)(c2ccccc2)c2ccccc2)[C@H]2C[C@@H]2CCCC)CC1)c1ccccc1,2.02
10,CC(C)N1C(=O)c2ccccc2[C@](C)(C(=O)NCCN2CCOCC2)[C@@H]1c1ccc(CO)cc1,0.0412
11,[N-]=[N+]=NCc1ccccc1[C@@H]1OC(c2ccc(OCCCO)cc2)=N[C@]1(Cc1ccccc1)C(=O)NCC(O)CO (stereo partly specified),0.597
12,Cc1ccc(S[C@]2(C(=O)NCCCN(C)C)CC(=O)N(Cc3ccccc3C(F)(F)F)[C@@H]2c2ccc(CO)cc2)cc1,-0.758
13,[N-]=[N+]=Nc1ccccc1[C@@H]1OC(c2ccc(OCCCO)cc2)=N[C@]1(Cc1ccccc1)C(=O)N1CCOCC1,-0.601
14,Cc1nc2cc(Br)ccc2c(=O)o1,0.817
15,CC1CC/C=C\[C@H]2OC34C=CCN(C(C)(C)C)C(=O)[C@H]3N(C(C)CO)C(=O)[C@@H]4C2C(=O)O1 (stereo partly specified),0.0366
